Bioassay records from PubChem BioAssay.
BRCA1 expr act – qHTS Assay to Identify Small Molecule Activators of BRCA1 Expression. MCF7-BRCA1-FFLuc reporter, luminescence, 48 h; response scale: scaled: vehicle 0%, 10 µM genistein 100%. Potency, µM (top dose mostly 46.1 µM), inactives show at the highest dose activation, usual class: activators. 380,000 tested, 1.1% active; further: potency means the concentration at half of the fitted maximal effect; nearly all actives have a fitted effect of over 80% in size
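MCF7-BRCA1-FFLuc, 2000 cells/well; 2 h attach, 37 °C/5% CO2; compound 48 h; luciferase substrate 15 min; luminescence end-point. Norm. to genistein 10 microM max activation and DMSO; concentration-response curves fitted.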
Apoferritin bind – qHTS Assay for Identification of Novel General Anesthetics. Ferritin light chain (Equus caballus), P02791. apoferritin/1-aminoanthracene competitive binding, fluorescence. Potency, µM (doses to about 77.5 µM), without a hit: at the top dose activity change, negative = displacement, usual class: inhibitors. 350,000 tested, 0.074% active. AID 485281, 2010; further: potency means the concentration at half of the fitted maximal effect; on the % scale 0 is the no-effect control and ±100 the full control effect; nearly all actives have a fitted effect of over 20% in size
Target sequence (P02791 2-175 limits assumed): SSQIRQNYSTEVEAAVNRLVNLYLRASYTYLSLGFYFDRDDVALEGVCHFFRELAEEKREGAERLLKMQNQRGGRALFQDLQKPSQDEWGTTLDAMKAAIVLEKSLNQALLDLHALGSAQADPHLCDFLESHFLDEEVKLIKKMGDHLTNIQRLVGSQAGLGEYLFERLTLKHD
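In PBS, apoferritin at 10 uM is loaded with 1-AMA from a 50% saturated solution. After 10 min of compound exposure at ambient temperature, reduced 535 nm fluorescence indicates probe displacement.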
PTAP TSG101 blk – qHTS Assay for Iinhibitors of HIV-1 Budding by Blocking the Interaction of PTAP/TSG101 | Fluorescence polarization, FITC-PTAP peptide / Tsg101 binding | AID 493005, 2010 | Potency, µM (doses to about 115 µM), for the others: at the top dose activity change, negative = inhibition, hits mostly inhibitors | 340,000 tested, under 10 active | Tumor susceptibility gene 101 protein (Homo sapiens), Q99816; active means well fitted inhibition curve with a large enough effect in the main read-out, with a control signal flat, not every such curve was filed as active; inconclusive means small, poorly fitted or top-dose-only effect, or effect the other way, or a change in a side signal; inactive means no such curve, though single readings can be large or run the other way; further: potency means the concentration at half of the fitted maximal effect; % of control where 0% means no effect
Target sequence (Q99816 whole entry, looked up): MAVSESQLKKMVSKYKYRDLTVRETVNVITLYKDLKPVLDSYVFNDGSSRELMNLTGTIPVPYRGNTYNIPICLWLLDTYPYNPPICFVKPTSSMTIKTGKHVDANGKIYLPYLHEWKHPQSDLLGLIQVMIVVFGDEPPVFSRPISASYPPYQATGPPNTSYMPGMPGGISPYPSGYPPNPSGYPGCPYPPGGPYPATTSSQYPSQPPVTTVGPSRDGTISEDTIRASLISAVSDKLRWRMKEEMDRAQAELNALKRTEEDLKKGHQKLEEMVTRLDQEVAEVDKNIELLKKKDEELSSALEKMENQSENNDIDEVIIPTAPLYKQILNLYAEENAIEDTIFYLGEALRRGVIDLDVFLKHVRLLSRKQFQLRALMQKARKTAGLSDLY
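FP read-out: FITC-PTAP peptide, 50 nM final, binding Tsg101 binding domain, 10 uM final; 20 min, r.t.; 10 mM HEPES pH 7.5, 0.15 M NaCl, 0.01% Tween 20, 3 mM EDTA, 0.1 mM TCEP.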
S-ASM inh – Inhibitors of Secretory Acid Sphingomyelinase (S-ASM): qHTS | Sphingomyelin phosphodiesterase (Homo sapiens), P17405 | placental ASM, HMU-PC fluorogenic substrate, 60 min | Potency, µM (highest dose often 57.5 µM), inactives show at the highest dose activity change, negative = inhibition, most hits filed as inhibitors | 340,000 tested, 0.006% active | AID 504937, 2011; further: potency means the concentration at half of the fitted maximal effect
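qHTS format. ASM enzyme prepared from human placenta hydrolyses the fluorogenic substrate HMU-PC0 (9 uM final) over 60 min at 37 °C after a 10 min compound preincubation.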
TSHR antag – Antagonists of the Thyroid Stimulating Hormone Receptor: HTS campaign. activity change, negative = inhibition, % at 11.5 µM. 330,000 tested, 0.2% active. Thyrotropin receptor (Homo sapiens), P16473. TSHR-expressing cells, TSH-stimulated cAMP HTRF, 2 h; hits give low values. AID 504810, 2011;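 active means activity change below a set negative limit, meaning inhibition stronger than a set level, cut at about -70% in these data; inconclusive means activity change between two set negative limits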; further: on the % scale 0 is the no-effect control and ±100 the full control effect
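TSHR-expressing cells, 200/well, pre-treated with compound, then stimulated with EC80 TSH (4nM final) for 2 hours at 37 deg C. cAMP measured by competitive HTRF: anti-cAMP cryptate antibody in lysis buffer plus cAMP-d2, read after 30 minutes at room temperature.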
Active calls of the source: *; [ ] = remark or other dose. An excerpt weighted towards active compounds, which were near 1.2% of everything screened. Unless noted, the call rests on the fitted dose curve; in most records, active means well fitted curve in the direction sought with a large enough effect; inconclusive means small, poorly fitted or top-dose-only effect, or another doubt; inactive means no such curve, though single readings can be large; an effect the other way counts as inactive or inconclusive.

`COc1ccc(CCC(=O)Nc2sccc2C#N)cc1` gave BRCA1 expr act 11µM*, Apoferritin bind -5%, PTAP TSG101 blk 0%, S-ASM inh -4% and TSHR antag 1.
Screening Cn1ccnc1SCC(=O)Nc1ccc(Oc2ccccc2)cc1 returned BRCA1 expr act 10µM*, Apoferritin bind inconclusive, PTAP TSG101 blk -5%, S-ASM inh 0% and TSHR antag -12.
Screening CC(C)(C)n1cnc2cc(NCc3cccs3)ccc21 returned BRCA1 expr act 16%, Apoferritin bind -14%, PTAP TSG101 blk -1%, S-ASM inh 0% and TSHR antag -4.
Screening Cc1nc([N+](=O)[O-])cn1CC(O)c1ccc2c(c1)OCCCO2 (stereo not given) returned BRCA1 expr act 23%.
For Cc1nn(CC2CC2)c(=O)n1-c1ccccc1F the results were BRCA1 expr act -3%, Apoferritin bind -12%, PTAP TSG101 blk -15%, S-ASM inh 3% and TSHR antag 6.
Screening Cc1ccc2nc(SCC(=O)N3CCOCC3)[nH]c2c1 returned BRCA1 expr act inconclusive, Apoferritin bind 3%, PTAP TSG101 blk -1%, S-ASM inh -2% and TSHR antag -2.
Screening O=C(O)[C@@H]1CN[C@@H](C(=O)O)C1 returned Apoferritin bind 20%.
For O=C(Cn1ncc2c([nH]c3ccccc32)c1=O)NCC1CCN(Cc2ccc(F)cc2)CC1 the results were BRCA1 expr act 2%, Apoferritin bind -4%, PTAP TSG101 blk -1%, S-ASM inh 3% and TSHR antag -138*.
Screening CCN1C(C(=O)c2ccccc2)=C(Nc2ccccc2C)c2ccccc2S1(=O)=O returned BRCA1 expr act -33%, Apoferritin bind -3%, PTAP TSG101 blk 2%, S-ASM inh -13% and TSHR antag -79*.
For CCOc1cc(N2CCOCC2)c(OCC)cc1NC(=O)c1cccc(S(=O)(=O)N2CC(C)OC(C)C2)c1 (stereo not given) the results were BRCA1 expr act -7%.
`CC(C)C[C@H](NC(=O)[C@H](CC(C)C)NC(=O)[C@H](CCC(N)=O)NC(=O)[C@H](CO)NC(=O)[C@@H]1CCCN1C(=O)[C@H](CO)NC(=O)[C@H](CO)NC(=O)[C@@H](NC(=O)[C@H](Cc1cnc[nH]1)NC(=O)[C@H](CCC(=O)O)NC(=O)[C@H](Cc1ccc(O)cc1)NC(=O)[C@H](CCCCN)NC(=O)[C@H](CCC(N)=O)NC(=O)[C@H](Cc1ccc(O)cc1)NC(=O)[C@H](CC(=O)O)NC(=O)[C@@H](NC(=O)[C@@H]1CCCN1C(=O)[C@H](CC(=O)O)NC(=O)[C@H](CC(N)=O)NC(=O)[C@H](CC(=O)O)NC(=O)CNC(=O)[C@H](CC(=O)O)NC(=O)[C@@H]1CCCN1C(=O)[C@H](CCC(N)=O)NC(=O)[C@H](Cc1ccc(O)cc1)NC(=O)[C@H](C)NC(=O)[C@H](Cc1c[nH]c2ccccc12)NC(=O)[C@H](Cc1ccccc1)NC(=O)[C@@H](NC(=O)[C@@H](N)CO)[C@@H](C)O)[C@@H](C)O)[C@@H](C)O)C(=O)N[C@@H](C)C(=O)N1CCC[C@H]1C(=O)NCC(=O)N[C@@H](CC(=O)O)C(=O)N[C@@H](Cc1ccc(O)cc1)C(=O)O` gave Apoferritin bind 5%.
For C/C=C(/C)C(=O)O[C@H]1C[C@@]2(C)O[C@H]2[C@@H](OC(C)=O)C2(C)CC[C@@](O)(C(C)C)C12 (stereo not given in full) the results were Apoferritin bind -8%.
`Fc1ccc(-c2nc3ccc(Br)cn3c2Cc2cccc(F)c2)cc1` gave BRCA1 expr act 59%.
Screening Cc1cc(Cl)ccc1OCc1nnc(-c2ccccc2C)o1 returned BRCA1 expr act 10µM*, PTAP TSG101 blk 6%, S-ASM inh 0% and TSHR antag 1.
`COc1ccc(CCNc2ncnc3c2oc2ccccc23)cc1OC` gave BRCA1 expr act -73%, Apoferritin bind -13%, PTAP TSG101 blk 1%, S-ASM inh -3% and TSHR antag -80*.
For C=C(C)C1Cc2cc3ccc(=O)oc3cc2O1 (stereo not given) the results were BRCA1 expr act 10µM*, Apoferritin bind 5%, PTAP TSG101 blk -2%, S-ASM inh 5% and TSHR antag -4.
For Nc1nc(CSc2n[nH]c(-c3ccccc3)n2)nc(Nc2ccccc2)n1 the results were BRCA1 expr act -33%, Apoferritin bind 4%, PTAP TSG101 blk -1%, S-ASM inh 39% and TSHR antag -3.
`O=C(c1cc(-c2ccccc2Cl)on1)N1CCN(C(=O)c2ccco2)CC1` gave BRCA1 expr act 72%, Apoferritin bind -19%, PTAP TSG101 blk -2%, S-ASM inh -2% and TSHR antag -12.
For Cc1ccc(-c2n[nH]c(Cc3ccccc3)n2)cc1 the results were BRCA1 expr act 5.6µM*, Apoferritin bind -4%, PTAP TSG101 blk -3%, S-ASM inh -2% and TSHR antag -11.
Screening CC(C)Nc1nc(C#N)nc(Nc2ccccc2)n1 returned Apoferritin bind -20%.
For CN(C)c1ccc(C=NNC(=S)Nc2ccc(F)cc2)cc1 the results were BRCA1 expr act 4µM*, PTAP TSG101 blk -4% and S-ASM inh inactive.
For O=C(CCS(=O)(=O)c1ccc(Br)cc1)NCc1ccc(F)cc1 the results were BRCA1 expr act 2%, Apoferritin bind 1%, PTAP TSG101 blk -1%, S-ASM inh 3% and TSHR antag -126*.
Screening CCCC(=O)n1nc(-c2ccc(Cl)cc2)nc1SC returned BRCA1 expr act 73%, Apoferritin bind -1%, PTAP TSG101 blk 0%, S-ASM inh -7% and TSHR antag -1.
`Nc1ccccc1C#Cc1ccc2[nH]ccc2c1` gave BRCA1 expr act 10µM*, PTAP TSG101 blk -9% and S-ASM inh -6%.
For CCNc1nc(N2CCCN(C)CC2)nc2cc(OC)c(OC)cc12 the results were BRCA1 expr act -17%.
`Cc1cnc2c(C)ccc(C)c2c1/C=C/c1ccc(N(C)C)cc1` gave BRCA1 expr act -36%.
Screening Cc1cnc2c(C)cccc2c1/C=C/c1ccc(N(C)C)cc1 returned BRCA1 expr act 0%.
For Nc1c(C(=O)NCc2ccc3c(c2)OCO3)nnn1CC(=O)Nc1ccc(Br)cc1 the results were BRCA1 expr act -16%, Apoferritin bind inconclusive, PTAP TSG101 blk -3%, S-ASM inh 21% and TSHR antag -114*.
`O=C(Nc1ccncc1)c1cn(-c2ccccc2)nc1-c1cccs1` gave BRCA1 expr act 28%, Apoferritin bind -13%, PTAP TSG101 blk -3%, S-ASM inh -6% and TSHR antag -75*.
`OC[C@@H]1O[C@H](O)[C@H](O)[C@@H](O)[C@@H]1O` gave Apoferritin bind -8%.
For C(=Nc1ccc2ccccc2n1)c1ccccn1 the results were BRCA1 expr act 33%.
O=C(CSc1ccccn1)Nc1ccc2c(c1)CCC2 was read as BRCA1 expr act 10µM*, PTAP TSG101 blk -6%, S-ASM inh 1% and TSHR antag -3.
